Compound activity deposited in PubChem by National Center for Advancing Translational Sciences (NCATS).
HCMV antiviral = blocks human cytomegalovirus replication; activity change, negative = inhibition, % at 57.5 µM; hit rate 4.5% among 410,000; HFF cells, HCMV-luciferase reporter, 72 h; stronger effect = lower value; in the data active = activity change below about -60%; inconclusive = no clear call, values can overlap the other calls; inactive = above about -39%
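Steps: HFFs plated, 16 h 37C; compounds added; HCMV-luciferase added to MOI 1 PFU/cell; 72 h 37C; OneGlo reagent, 5 min room temperature; luminescence read, normalized to controls.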
Vaccinia Venus = inhibitors of vaccinia virus (Venus reporter). hit rate 0.46% among 330,000. Vaccinia virus Venus reporter expression, fluorescence. AID 720580. Potency, µM (titrated, usually from 36.5 µM), for the others: at the top dose activity change, negative = inhibition, hits mostly inhibitors; calls by dose curve; tested in A549 cells; also: potency is read from the fitted curve at half-maximal effect; nearly all actives have a fitted effect of over 30% in size
Giardia FBPA inh-1 = Giardia lamblia aldolase inhibition. A8B2U2. purified Giardia FBPA. Potency, µM (highest dose often 59.6 µM), for inactives: at the top dose activity, negative = inhibition, hits mostly inhibitors. hit rate 0.71% among 290,000; also: potency is read from the fitted curve at half-maximal effect; nearly all actives have a fitted effect of over 55% in size
Target sequence (A8B2U2 whole entry, looked up): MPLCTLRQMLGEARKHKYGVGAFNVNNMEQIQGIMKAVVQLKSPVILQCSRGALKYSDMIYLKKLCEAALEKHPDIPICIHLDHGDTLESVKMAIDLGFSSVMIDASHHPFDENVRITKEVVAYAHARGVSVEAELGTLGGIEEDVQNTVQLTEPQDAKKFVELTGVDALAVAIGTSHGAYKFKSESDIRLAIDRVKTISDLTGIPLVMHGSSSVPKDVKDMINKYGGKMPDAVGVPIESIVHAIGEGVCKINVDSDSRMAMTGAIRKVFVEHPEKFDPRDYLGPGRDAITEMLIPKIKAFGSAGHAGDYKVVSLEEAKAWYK
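Giardia FBPA (40 nM reagent) was preincubated 10 min at RT with compound (up to 57.5 uM final), then substrate plus GAPDH/TPI/NAD/arsenate coupling system with diaphorase/resazurin was added; resorufin fluorescence (525/598 nm) was read after 20 min.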
HCV inh = HCV inhibition; Huh7.5.1 HCVcc-Cre infection, luciferase reporter, 44 h; Potency, µM (series often up to 41.8 µM), for inactives: at the highest dose activity change, negative = inhibition, most hits filed as inhibitors; hit rate 3.4% among 340,000; also: potency is read from the fitted curve at half-maximal effect
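Seed cells (1,000/well) for 4 h; treat with compound and infect with HCVcc-Cre, moi about 0.5. Incubate 44 h, then detect luciferase activity.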
Vaccinia mCherry = inhibitors of vaccinia virus infection (mCherry reporter signal); Potency, µM (top dose mostly 36.5 µM), for inactives: top-dose activity change, negative = inhibition, most hits filed as inhibitors; Vaccinia virus mCherry reporter infection, fluorescence; hit rate 0.63% among 310,000; AID 720579; calls by dose curve; tested in A549 cells; also: potency is read from the fitted curve at half-maximal effect; nearly all actives have a fitted effect of over 35% in size
FMDV inh = antivirals against foot and mouth disease virus; FMDV antiviral cell-based qHTS; Potency, µM (top dose mostly 57.9 µM), inactives show top-dose activity change, negative = inhibition, most hits filed as inhibitors; hit rate 1.2% among 410,000; AID 1159524; calls by dose curve; tested in HEK293T cells; also: read-out not given here; potency is read from the fitted curve at half-maximal effect; nearly all actives have a fitted effect of over 45% in size
Giardia growth = Giardia lamblia growth inhibition | shares compounds with Giardia FBPA inh-1 | Giardia lamblia trophozoite growth inhibition | Potency, µM (top dose mostly 57.5 µM), for the others: top-dose activity change, negative = inhibition, usual class: inhibitors | hit rate 5% among 1,500;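 also: potency is read from the fitted curve at half-maximal effect; trophozoites exposed to compound for 48 h at 37 °C; nearly all actives have a fitted effect of over 70% in size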
Mammalian tox = mammalian cytotoxicity of Giardia aldolase inhibitor hits | hit rate 4% among 1,500 | Potency, µM (top dose mostly 57.5 µM), for the others: at the highest dose viability change, negative = toxicity, actives largely listed as inhibitors | shares compounds with Giardia FBPA inh-1 | mammalian cell viability counter-screen, qHTS;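 also: Chinese hamster ovary cells used as mammalian cytotoxicity surrogate; viability measured as cellular ATP by luminescence; potency is read from the fitted curve at half-maximal effect; compound exposure lasted 48 h before reading; nearly all actives have a fitted effect of over 60% in size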
Giardia FBPA inh-2 = confirmation of Giardia fructose-bisphosphate aldolase inhibitors. shares compounds with Giardia FBPA inh-1. purified Giardia aldolase enzyme activity, qHTS. Potency, µM (titrated, usually from 57.5 µM), inactives show at the top dose activity change, negative = inhibition, usual class: inhibitors. hit rate 5% among 1,500. AID 2787; also: potency is read from the fitted curve at half-maximal effect; nearly all actives have a fitted effect of over 45% in size
Rabbit aldolase = selectivity test for Giardia aldolase inhibitors: rabbit aldolase; shares compounds with Giardia FBPA inh-1; Rabbit muscle FBPA enzyme inhibition, selectivity counter-screen; Potency, µM (highest dose often 57.5 µM), for inactives: at the top dose activity, negative = inhibition, most hits filed as inhibitors; hit rate 4% among 1,500; AID 2794; also: potency is read from the fitted curve at half-maximal effect; nearly all actives have a fitted effect of over 60% in size
Target sequence (P00883 whole entry, looked up): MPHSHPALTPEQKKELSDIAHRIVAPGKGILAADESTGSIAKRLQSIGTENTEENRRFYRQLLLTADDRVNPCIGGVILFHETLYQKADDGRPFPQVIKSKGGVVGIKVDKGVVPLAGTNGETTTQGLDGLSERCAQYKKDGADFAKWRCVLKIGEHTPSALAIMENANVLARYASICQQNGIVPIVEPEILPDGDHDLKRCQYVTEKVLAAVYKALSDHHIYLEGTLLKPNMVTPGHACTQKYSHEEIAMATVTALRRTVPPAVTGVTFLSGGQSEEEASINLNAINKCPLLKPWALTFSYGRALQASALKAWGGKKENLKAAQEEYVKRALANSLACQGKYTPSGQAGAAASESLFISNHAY
GAPDH counter = counter-screen for Giardia aldolase inhibitors: GAPDH coupling enzyme | shares compounds with Giardia FBPA inh-1 | GAPDH coupling enzyme counterscreen, biochemical, qHTS | Potency, µM (series often up to 57.5 µM), inactives show top-dose activity change, negative = inhibition, usual class: inhibitors | hit rate 6% among 1,500 | AID 2795; also: potency is read from the fitted curve at half-maximal effect; nearly all actives have a fitted effect of over 55% in size
Active calls of the source: *; i = inactive; ? = inconclusive; . = not tested or not shown; [ ] = dose if it differs, or a comment. A selection: hits, their analogues and other compounds. The true share with any hit is near 7.5%. Unless noted, calls follow the shape of the dose curve; as a rule, active = well fitted curve in the direction sought with a large enough effect; inconclusive = small, poorly fitted or top-dose-only effect, or another doubt; inactive = no such curve, though single readings can be large; an effect the other way counts as inactive or inconclusive. % is scaled to controls: 0 for no effect and ±100 for the full control effect.

SMILES | HCMV antiviral | Vaccinia Venus | Giardia FBPA inh-1 | HCV inh | Vaccinia mCherry | FMDV inh | Giardia growth | Mammalian tox | Giardia FBPA inh-2 | Rabbit aldolase | GAPDH counter
CCOc1ccccc1CNC(=O)C1CCN(S(=O)(=O)c2c(C)noc2/C=C/c2ccccc2F)CC1 | 23 | -14%[7.34 µM] | . | . | -17%[7.34 µM] | -9% | . | . | . | . | .
O=C(NC(=S)Nc1ccc(CN2CCOCC2)cc1)c1cccc([N+](=O)[O-])c1 | -8 | -6% | 4% | 15% | i | 9% | . | . | . | . | .
CN(C)S(=O)(=O)c1cccc(C(=O)NC(=S)N(CCC#N)Cc2cccnc2)c1 | 59 | -2% | 5.6µM* | 13% | 6% | -4% | 6%[38.3 µM] | -6% | 4% | 2% | -6%
COc1ccc(-c2cc(C(F)(F)F)nc(SCCC(=O)Nc3ccc(O)cc3)n2)cc1 | ? | -8% | . | . | -3% | -25% | . | . | . | . | .
O=C(Cn1cnc2ccccc21)N/N=C/c1ccccc1 | 12 | . | 7% | 8% | . | -15% | . | . | . | . | .
COc1ccc(-c2ccc(=O)n(CC(=O)Nc3ccc4c(c3)OCCO4)n2)cc1 | -12 | -6% | 1% | -5% | -17% | -21% | . | . | . | . | .
O=C(O)Cc1ccc(-n2cccc2)cc1 | 21 | -13% | 9% | 24% | i | -8% | . | . | . | . | .
OCCN(CCO)c1ccc2ccccc2c1 | 90 | 3% | 16µM* | 9% | -20% | -6% | -17%[10.4 µM] | -18% | 4µM* | ? | -26%
O=S1(=O)N[C@H](Cc2ccccc2)COc2cc(N3CCC[C@H]3CO)ccc21 | -4 | -6% | . | . | 9% | 13% | . | . | . | . | .
O=C(Nc1ccccc1OC(F)F)c1ccn2ccnc2n1 | 9 | . | . | . | . | . | . | . | . | . | .
CCn1ncc(NC(=S)Nc2ccc(OC)c(OC)c2)c1C(N)=O | 13 | -10% | 16µM* | 12% | -10% | 26% | -30% | -6% | -15% | -5% | -5%
CCOc1ccc(NC(=O)C(CC)n2nc(-c3ccc(C)c(C)c3)ccc2=O)cc1 (centres undefined) | 5 | -19% | . | . | -20% | 0% | . | . | . | . | .
CCOc1ccc(N2CSC3=C(C#N)C(c4ccco4)CC(=O)N3C2)cc1 (centres undefined) | 19 | -7% | 7.9µM* | 0% | -4% | 10% | 44% | -3% | ? | ? | ?
O=C(Nc1ccccc1)[C@H]1[C@H](CO)[C@H]2Cn3c(cccc3=O)[C@H]2N1C(=O)C1CC1 | 42 | . | . | . | . | . | . | . | . | . | .
CN1CCc2cccc3c2C1Cc1ccc(O)c(O)c1-3 (centres undefined) | 21 | -14% | 14µM* | 18% | -14% | -14% | 6%[10.4 µM] | -18% | ? | ? | -10%
Cc1csc(=O)n1CC(=O)OCC(=O)NNC(=O)c1ccc(Cl)cc1 | -29 | . | . | -2% | . | -26% | . | . | . | . | .
O/N=C1/CCc2nonc2/C1=N/O | -11 | -22% | 16µM* | -7% | . | -21% | 8.9µM* | 8% | -8% | 5% | -19%
CN(CCc1ccccn1)Cc1ccc(Cl)cc1Cl | 31 | . | 18µM* | -4% | . | 9% | 23% | 5% | 2% | 0% | 13%
CC(=O)c1ccc(NC(=O)C2CCCN(C(=O)c3ccc(Cl)cc3)C2)cc1 (centres undefined) | -22 | -22% | 5% | -4% | -10% | -10% | . | . | . | . | .
Cc1oc(C)c2c(=O)ccc3c(c12)OC(N)=C(C#N)C3c1ccccc1Cl (centres undefined) | -20 | 50% | 11µM* | -9% | 8% | 0% | 13% | -16% | -5% | -3% | 1%
Cc1ccc(C(=O)C(C)OC(=O)CCN2C(=O)C3C4C=CC(C5CC45)C3C2=O)cc1 (centres undefined) | -20 | . | . | 11% | . | ? | . | . | . | . | .
O=C(O)c1ncn(Cc2ccc(Br)cc2)c1C(=O)O | ? | -17% | 14µM* | 15% | -18% | 35µM* | -20% | 1% | 21% | 22% | 25%
Cc1ccccc1C(=O)Nc1nc2nc(C)c(C)c(=O)n2[nH]1 | 73 | -11% | . | . | -14% | -22% | . | . | . | . | .
C=CCn1c(SCC(=O)c2ccc(O)c(O)c2)nnc1-c1cccnc1 | -10 | 1% | 16µM* | -3% | ? | 14% | 27%[10.4 µM] | 23% | -25% | -20% | -4%
CC(C)OC(=O)CNc1n[nH]c(=S)[nH]c1=O | 6 | 3% | 4.5µM* | 0% | -5% | -10% | 41% | -5% | 6% | 4% | 6%
CC(C)C(=O)NC(=S)Nc1nnn(C)n1 | 18 | -18% | 3.2µM* | 14% | -12% | -11% | ? | 0% | -1% | 7% | 6%
